PolyA inhibitor – polyadenylation inhibitors in yeast reporter cells, primary screen, luminescence, S. cerevisiae; S. cerevisiae SKY197-pL101 polyadenylation reporter, beta-gal luminescence; efflux-impaired pdr1/pdr3 knockout yeast; score 100 = 6 SD above DMSO; activity score, % at 12 µM; 0.02% of 300,000 active;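 active = lowest replicate activity score at least 50, where 100 means six control SD above control mean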;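 also: yeast exposed to compound for 9 h at 30 °C; higher score means more reporter readthrough which indicates perturbed polyadenylation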
p-CIP stab down – p/CIP-EGFP fusion destabilizers, primary screen, fluorescence, F442A cells. Q05BA5. 16 h. decrease of EGFP signal, % at 10 µM. 0.01% of 290,000 active. AID 1984, 2009;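 active = EGFP signal decrease of at least 30% at 10 µM or well 3 SD below plate mean, unless failing retest; inactive = the rest, including hits failing retest or dose response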
AHR act – AHR activators, primary screen, cell-based, luminescence, luciferase reporter, human. activation, % at 5 µM. 2.5% of 320,000 active. Aryl hydrocarbon receptor (Homo sapiens), P35869. AID 2796, 2010. AHR-responsive luciferase reporter cells; in the data active = activation above about 47%
HIF activator – HIF pathway transcriptional activators, primary screen, cell-based, U2OS HRE-luciferase, luminescence; U2OS HRE-luciferase reporter; normalized: DMSO 0%, desferrioxamine 100%; activation, % at 7.5 µM (by protocol); 0.32% of 300,000 active;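 active = mean activation of at least 10% of the iron chelator positive control signal, with at least half of replicates also reaching 10%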
Platelet DG rel – inhibitors of platelet dense granule secretion, primary screen, cell-based, MLPCN, human platelets; human platelet-rich plasma, SFLLRN dense granule ATP release, luminescence; inhibition, %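 (compounds screened at 7.5 µM in platelet-rich plasma)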; 0.22% of 300,000 active; AID 1663, 2009;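 active = mean replicate score, as percent of positive control, at or above 50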
Of the large screens only hits and unclear results are named; the others gave an inactive call. Hits are enriched below; roughly 2.8% of the tested compounds scored in any of these assays.

O=C1C(=O)N(CCCn2ccnc2)C(c2ccc([N+](=O)[O-])cc2)/C1=C(\O)c1ccc2c(c1)OCCO2 (centres undefined)	none (no result: PolyA inhibitor, p-CIP stab down, HIF activator, Platelet DG rel)
COc1ccc(/C=C/C(=O)Nc2cc(C)on2)cc1	PolyA inhibitor inconclusive
N/C(=N\OC(=O)c1cccc(Br)c1)c1ccccc1	AHR act 74
O=[N+]([O-])c1cc(-c2cnc3ccccc3n2)ccc1Oc1ccc(Cl)cc1	AHR act 50
COc1ccccc1C(=O)Nc1ccncc1	none
CC1(C)CC2CC(C)(CN2/C=N/c2sc3c(c2C#N)CC(C)(C)NC3(C)C)C1 (centres undefined)	none
COc1cc(SC)ccc1C(=O)Nc1ccccc1	none
COC(=O)C(C)(C)ONC(=O)Nc1ccccc1[N+](=O)[O-]	none
O=C(O)C1CC(c2ccccc2)=Nc2ccccc2S1 (centres undefined)	AHR act 53
CCN(CC)CCn1nc2c3c(cccc3c1=O)-c1ccccc1-2	HIF activator 29.2 (no result: PolyA inhibitor)
Nc1c(Cl)cc(C2=NCCn3c2c2ccc(C(F)(F)F)cc2[n+]3[O-])cc1Cl	AHR act 54.5 (no result: p-CIP stab down)
C/C(=N\NC(=O)CC1N=C(Cc2ccccc2)NNC1=O)c1ccc(C)cc1 (centres undefined)	none
CN1CC(=O)N(CC(=O)Nc2ccc3c(c2)CCC3)C1=O	none
CC1CCN(c2nc3nonc3nc2Nc2ccc(F)cc2)CC1	AHR act 49.9
O=C1/C(=C\c2cccnc2)Sc2ccccc21	AHR act 53
C=CCc1c(C)nc(C)nc1N/N=C/c1ccc(N(C)C)cc1	AHR act 79
CCCC(=O)Oc1ccc(C2NC(=O)c3ccccc3O2)cc1 (centres undefined)	AHR act 56
COc1ccccc1NC(=O)Cc1nnc(SCC(=O)NC2=NCCS2)n1C	none
COc1ccc(CCNC(=O)c2cc(-c3ccco3)on2)cc1OC	PolyA inhibitor inconclusive, HIF activator 17
CN(C)C(=S)N=Nc1[nH]c2ccccc2c1O	AHR act 64
O=C1OC(CO)CN1Cc1ccccc1 (centres undefined)	none
O=C(Nc1nc2nccc(-c3ccccc3)n2n1)C(Cl)(Cl)Cl	AHR act 54
Cc1nn(-c2nc3ccccc3s2)c(N)c1-c1ccc(Cl)cc1	AHR act 77 (no result: Platelet DG rel)
Cc1ccccc1CSc1nc2[nH]ncc2c(=O)[nH]1	none
CCc1c(C)nc(SCC(=O)N2CCCCC2CC)[nH]c1=O (centres undefined)	none
CC(=O)c1cccc(Nc2ncnc3ccc(Br)cc23)c1	AHR act 74
Cc1nc(NC(=O)c2ccccc2)sc1-c1csc(Nc2ccc(F)cc2)n1	none
CCOC(=O)c1ccc(Cl)c(NC(=O)c2cccnc2)c1	none
COc1ccc(/C=C/C(=O)Nc2nonc2NC(C)=O)cc1	AHR act 49
Cc1ccsc1/C=N/N=C/c1sccc1C	AHR act 70
COc1cccc(/C(N)=N/OC(=O)Cc2ccccc2[N+](=O)[O-])c1	AHR act 60
CN(C)c1ccc(NC(=O)CCn2c(=S)oc3ccccc32)cc1	AHR act 59
CCCc1ccc(OCc2ccc(C(=O)N/N=C/c3cccnc3)o2)cc1	none (no result: AHR act)
COc1ccccc1NC(=O)OC(C)c1ccc(Cl)cc1 (centres undefined)	AHR act 75
Cc1ccc(S(=O)(=O)N2CCOCC2)cc1C(=O)NCCc1ccc(Cl)cc1	none (no result: PolyA inhibitor, p-CIP stab down, HIF activator, Platelet DG rel)
Cc1cc(-c2csc(Nc3ccccn3)n2)ccc1F	AHR act 65
COc1ccc(/C(N)=N/OC(=O)c2cccc([N+](=O)[O-])c2)cc1	none
COCCOc1ccc(C(F)(F)F)cc1NC(=O)c1ccc(C)cc1	none
O=C(Nc1ccc2c(c1)OCO2)c1ccccn1	none (no result: PolyA inhibitor, p-CIP stab down, HIF activator, Platelet DG rel)
CCc1nnc(NC(=O)CS(=O)(=O)Cc2ccccc2)s1	none
OCCN(CCO)c1ncnc2c1oc1ccc(Br)cc12	AHR act 71.5
c1ccc2nc(-c3nc4ccccc4[nH]3)ccc2c1	Platelet DG rel 82.8
N#Cc1c(-c2cccc(Br)c2)cc(-c2cccnc2)nc1N	none
C=CCn1c(=N)n(CC(=O)c2ccc(Cl)cc2)c2ccccc21	AHR act 79
COc1ccccc1/C=C/C(=O)NC(=S)NC(C)C	AHR act 68
O=S(=O)(Cc1ccccc1)Oc1ccccc1	none
CCc1ccc(-c2nc(SCC(=O)N3CCOCC3)n[nH]2)cc1	none
O=C(O)c1cccc([N+](=O)[O-])c1C(=O)Nc1ccc2ccccc2c1	AHR act 60
Cn1cnnc1SCC(=O)Nc1ccccc1	none
CN(CCC(=O)Nc1ccc(Cl)cc1)Cc1ccccc1	none
Cc1ccc(-n2c(O)cnc2Nc2nc(C)cc(C)n2)cc1	none
O=C(Nc1ncc2c(n1)-c1ccccc1CC2)C1CC1	AHR act 76
COc1ccccc1C(=O)Nc1cccc(N(C)S(C)(=O)=O)c1	AHR act 51
Clc1ccc(C2NCCc3sccc32)cc1 (centres undefined)	none
Cc1ccn(CCC(=O)N2CCc3ccccc32)n1	none
COc1ccc(N=C(NN)c2ccc3ccccc3n2)cc1	AHR act 70.7
O=C(CCCOc1ccc(Cl)cc1Cl)N/N=C/c1ccccc1	none
CCOC(=O)c1cccc(NC(=O)CSc2nncn2-c2ccccn2)c1	none
CC(C)Oc1ccc(CN2CCC(n3nccc3NC(=O)CCc3ccccc3)CC2)cc1	none
CC(=O)C1=C(C)NC(SCC(=O)c2cc(Cl)ccc2Cl)=C(C#N)C1c1ccco1 (centres undefined)	AHR act 83
COCCNC(=S)N/N=C(\C)c1ccc(-n2ccnc2)cc1	AHR act 86.8
Cc1cc(C)nc(NC(=O)c2ccc(C)c([N+](=O)[O-])c2)n1	AHR act 72
CC1CCCCN1C(=O)COC(=O)c1cc([N+](=O)[O-])ccc1N (centres undefined)	none (no result: p-CIP stab down)
Nc1nc(N)nc(-c2ccccc2O)n1	none
Nn1c(SCC(=O)NCCC2=CCCCC2)nnc1C(F)(F)F	AHR act 49.5
CCc1ccc(-n2cc(-c3ccc([N+](=O)[O-])cc3)[nH]c2=S)cc1	none
CCC(=O)Nc1ccc(C(=O)CSc2nc3ccccc3cc2CC)cc1	AHR act 50.7 (no result: PolyA inhibitor, HIF activator, Platelet DG rel)
COc1ccc(/C=N\NC(=O)c2ccccc2F)cc1COc1ccc(F)cc1F	none
Cc1ccc(C(=O)Nc2cccc([N+](=O)[O-])c2)cc1S(=O)(=O)Nc1ccc(NC(=O)c2ccccc2)cc1	HIF activator 140
CCOc1cc2[nH]c(=S)n(Cc3ccc(C)o3)c(=O)c2cc1OCC	AHR act 65
CC(C)n1cnc2c(Nc3cccc(F)c3)nc(NCCO)nc21	AHR act 66

High-throughput results as filed in PubChem.
